Rows were chosen to be rich in hits. Some 5.8% of all compounds tested hit in one or more screens of this group.
TRPV1 ag: activates the human vanilloid receptor TRPV1; Q8NER1; activation, % at 8.33 µM; AID 540275; TRPV1-expressing cells, Fluo-8 calcium influx, agonist mode; hit rate 0.19% among 320,000; in the data active means activation above about 80%; inconclusive means between about 30% and that limit
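Cells expressing TRPV1 were dye-loaded with Fluo-8 and read kinetically: 10 s baseline, 3 min after compound (agonist portion), then 2 min after EC20 capsaicin (allosteric enhancer portion). Calcium-bound dye fluorescence at 480/520 nm.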
VP16 counter: inhibits Gal4-VP16 luciferase reporter, ROR gamma counter-screen; Drosophila S2 Gal4-VP16 UAS-luciferase, luminescence, 20 h; AID 2546; hit rate 3.5% among 310,000; Potency, µM (titrated, usually from 53.6 µM), usual class: inhibitors;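 further: Gal4-VP16 expression switched on by copper sulfate through the metallothionein promoter; nearly all actives have a fitted effect of over 50% in size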
RORg inh: blocks mouse ROR gamma transcriptional activity | AID 2551 | Drosophila S2 Gal4-RORgamma UAS-luciferase reporter, 20 h | Potency, µM (highest dose often 53.6 µM), hits mostly inhibitors | hit rate 5.4% among 310,000; further: nearly all actives have a fitted effect of over 60% in size
Target sequence (P51450 whole entry, looked up, the tested form may be a part): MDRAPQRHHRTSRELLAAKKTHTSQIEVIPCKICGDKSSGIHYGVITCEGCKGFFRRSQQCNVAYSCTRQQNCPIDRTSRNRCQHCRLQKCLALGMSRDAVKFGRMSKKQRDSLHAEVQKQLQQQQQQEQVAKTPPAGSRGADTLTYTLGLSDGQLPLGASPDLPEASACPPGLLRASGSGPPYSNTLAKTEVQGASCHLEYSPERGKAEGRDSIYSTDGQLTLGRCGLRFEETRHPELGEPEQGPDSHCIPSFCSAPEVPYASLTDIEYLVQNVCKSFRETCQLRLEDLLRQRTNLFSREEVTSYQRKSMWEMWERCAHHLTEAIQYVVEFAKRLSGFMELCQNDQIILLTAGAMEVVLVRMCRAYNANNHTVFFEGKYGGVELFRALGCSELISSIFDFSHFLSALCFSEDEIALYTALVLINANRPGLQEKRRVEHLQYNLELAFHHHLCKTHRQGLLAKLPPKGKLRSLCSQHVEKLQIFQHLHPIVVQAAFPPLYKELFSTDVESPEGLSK
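Stably transfected Drosophila Schneider cells are the test system, with ROR gamma fused to Gal4 and luciferase under UAS control; luminescence is read after 20 hr of 700 uM copper sulfate induction at ambient temperature.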
uPA surface inh: blocks generation of uPA at the cell surface; cell surface uPA generation assay, qHTS; Potency, µM (doses to about 38.3 µM), usual class: inhibitors; hit rate 0.31% among 330,000; AID 540303; active means well fitted inhibition curve with a large enough effect; inconclusive means small, poorly fitted or top-dose-only effect; inactive means no such curve, though single readings can be large or run the other way; tested in mouse RAW 264.7 cells; further: nearly all actives have a fitted effect of over 55% in size
TRPV1 PAM: enhances activation of the human vanilloid receptor TRPV1; TRPV1-expressing cells, Fluo-8 calcium influx, capsaicin EC20 potentiation; potentiation, % at 8.33 µM; Q8NER1; hit rate 0.02% among 320,000; AID 540277; in the data active means potentiation above about 80%; inconclusive means between about 30% and that limit
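Fluo-8 calcium influx in TRPV1-expressing cells, kinetic read (ex 480/em 520 nm). Compound added and read 3 min for agonist activity, followed by capsaicin at EC20 final and 2 min further read for enhancement.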
Hits are given with their value; i = inactive; ? = inconclusive; nt = no result given; [ ] = remark or other dose. Unless noted, the call rests on the fitted dose curve; in most records, active means well fitted curve in the direction sought with a large enough effect; inconclusive means small, poorly fitted or top-dose-only effect, or another doubt; inactive means no such curve, though single readings can be large; an effect the other way counts as inactive or inconclusive.

SMILES	TRPV1 ag	VP16 counter	RORg inh	uPA surface inh	TRPV1 PAM
O=C(Nc1nnc(-c2ccccc2)o1)C1CCCCC1	i	7.9µM	3.5µM	i	i
c1cc(CN2CCCNCCNCCCNCC2)ccc1CN1CCCNCCNCCCNCC1	nt	i	i	nt	nt
COc1ccc(NC(=O)c2cc(S(=O)(=O)N3CCCC3)ccc2C)cn1	i	nt	nt	i	i
Cc1ccc(Cl)cc1	nt	i	i	nt	nt
S=C(NCc1ccc(Cl)cc1)NCc1ccco1	?	10µM	7.1µM	i	i
C=CCn1c(C)cc(C(=O)CSc2nc3ccccc3[nH]2)c1C	?	13µM	10µM	nt	i
CCc1nc(N2CCCC(C)C2)c2oc3ccccc3c2n1 (stereo unspecified)	?	4µM	i	nt	i
CCCc1ccc(Oc2c(-c3ccc(O)c(C)c3O)n[nH]c2C)cc1	i	?	17.8µM	i	i
Cc1cc(Cl)ccc1NC(=S)NC1CCCC1	i	14µM	2.2µM	i	i
CCOc1ccccc1NC(=O)c1nc(S(=O)(=O)Cc2cccc(C)c2)ncc1Cl	i	2.5µM	8.9µM	?	i
CC(=O)c1ccc(-c2c(C3C4C=CCCC4(C)C(=O)N3Cc3ccccc3)ccc3ccccc23)cc1 (stereo unspecified)	nt	i	?	nt	nt
CNC(=S)Nc1ccc(C23CC4CC(CC(C4)C2)C3)cc1	?	1.3µM	1.6µM	i	i
C/C(=N\NC(=O)c1ccc(Cl)cc1)c1cccc(NC(=O)C(C)C)c1	i	i	11.2µM	i	i
O=S1(=O)N=C(N2CCOCC2)c2ccccc21	i	i	i[10 µM]	i	i
C=CCCC(=O)N1CCCC(C(=O)c2cccc(OC)c2)C1 (stereo unspecified)	i	i	i	i	i
O=c1c(-c2cc(O)c(O)c(O)c2)coc2cc(O)c(O)c(O)c12	nt	i	i	nt	nt
COCCNC(=S)N(CCc1c(C)[nH]c2ccc(C)cc12)Cc1ccco1	i	i	11µM	i	i
Cc1ccc(NCc2n[nH]c(=S)n2-c2cccc(Cl)c2)cc1	i	i	7.9µM	i	i
CCCn1c(C)cc(C(=O)COC(=O)c2ccc[nH]c2=O)c1C	i	6.31µM	3.98µM	i	i
O=C(NC(=S)Nc1cccc(C(F)(F)F)c1)c1ccc2nonc2c1	i	10µM	3.16µM	i	i
COc1ccc(C(CNc2nc(-c3cccnc3)nc3ccccc23)N(C)C)cc1 (stereo unspecified)	i	i	i	i	i
Fc1ccc(C2=NNC(=NCc3ccccc3)SC2)cc1F	i	i	14µM	i	i
Oc1ccc(-c2cnc(-c3ccc(O)cc3)nc2)cc1	i	?	2.5µM	i	i
Cc1ccccc1NC(=S)NNC(=O)c1ccoc1C	i	i	?	i	i
CN(C(=O)Nc1ccc(Cl)cc1Cl)[C@H]1c2cc(Br)ccc2OC[C@H]1CO	?	?	2.8µM	nt	i
SMILES	TRPV1 ag	VP16 counter	RORg inh	uPA surface inh	TRPV1 PAM
CCCCC#Cc1cncc(C(=O)N/N=C/c2cccc(OC)c2)c1	i	?	11.2µM	?	i
CC(CNC(=O)c1cccnc1)NC(=O)c1cccnc1 (stereo unspecified)	nt	i	i	nt	nt
CC1CCN(C(=O)CSc2nc3ccccc3c(=O)n2Cc2ccc3c(c2)OCO3)CC1	82	i	i	nt	i
CC/C=C\CC[C@H](O)C1=CCCCC1=O	nt	i[10 µM]	i[10 µM]	nt	nt
CCN(CC)S(=O)(=O)c1ccc(N2CCN(c3cccc(OC)c3)CC2)c([N+](=O)[O-])c1	i	i	i	i	i
Cc1nn(CCC(=O)NNC(=S)Nc2ccccc2)c(C)c1Br	i	?	0.316µM	i	i
CC(C)(C)c1ccc(CN2N=Nc3ccccc3S2(=O)=O)cc1	i	1.6µM	i	i	i
Cc1ccccc1OCC(=O)Nc1ccccc1NC(=O)c1ccco1	i	i	i	i	i
O=C(Nc1ccc(F)cc1)c1cccnc1Oc1ccccc1	i	i	i	i	i
COc1cccc(C(=O)NCC(c2ccco2)N2CCOCC2)c1 (stereo unspecified)	i	nt	nt	i	i
Cc1ccccc1OCC(=O)NNC(=S)NC(=O)c1ccco1	i	?	12.6µM	nt	i
CC(=O)c1cccc(NC(=S)NC2CCCCC2)c1	?	?	10µM	i	i
O=C(NNC1=NS(=O)(=O)c2ccccc21)c1ccccc1	i	?	12.6µM	i	i
CN(C)C(=O)c1ccc(-c2ccc3ncnc(N(C)C)c3c2)cc1	nt	i	i	nt	nt
O=C(NC(=O)c1ccccc1)Nc1ccccn1	i	1.6µM	0.5µM	nt	i
COc1cc(OC)cc(C(=O)Nc2nnc(NC(=S)Nc3ccccc3)s2)c1	i	?	0.63µM	i	i
Cc1ccc(-c2nc3ccccc3[nH]2)cc1NC(=O)/C=C/c1ccco1	i	i	i	i	?
Cc1cc(NC(=O)c2c(F)cccc2Cl)n(-c2nc3ccccc3[nH]2)n1	?	7.1µM	4.5µM	i	i
CCOC(=O)c1c(C)[nH]sc1=S	i	?	6.3µM	i	i
c1ccc(-c2nccc(-c3ccco3)n2)nc1	i	i	12.6µM	i	i
CC1=C(/C=C/C(C)=N\NC(=O)c2ccncc2)C(C)(C)CCC1	?	?	7.9µM	i	i
COc1c2c(cc3c1C(CC(O)Cc1ccccc1)N(C)CC3)OCO2 (stereo unspecified)	i	i	i	i	i
CCN(c1ccccc1)S(=O)(=O)c1ccc(C(=O)Nc2nnc(C3CC3)o2)cc1	i	0.56µM	0.25µM	i	i
O=C(COC(=O)C12CC3CC(CC(Br)(C3)C1)C2)Nc1cccc(S(=O)(=O)N2CCOCC2)c1	nt	nt	nt	i	nt
Cc1cc(C)nc(SCC(=O)O)n1	i	i	i	i	i
SMILES	TRPV1 ag	VP16 counter	RORg inh	uPA surface inh	TRPV1 PAM
COc1ccc2nc(N(CCN(C)C)C(=O)/C=C/c3cccs3)sc2c1	i	i	i	10µM	i
Cc1cc(N/N=C/c2ccc3c(c2)OCO3)nc2ccccc12	i	i	12.6µM	i	i
CCOC(=O)C1CCN(C(C(=O)NC2CCCC2)c2ccc(C)cc2)CC1 (stereo unspecified)	nt	i	i	i	nt
COc1ccc([N+](=O)[O-])cc1NC(=S)NC(C)=O	i	i	i	i	i
Cc1ccn2cc(CC(=O)O)nc2c1	i	i	i	i	i
Cn1c(CNC(=O)c2ccccc2F)nnc1SCc1nc2ccccc2c(=O)[nH]1	i	i	i	nt	i
Fc1ccc(Cn2cnc3ccccc32)cc1	i	i	i	i	i
COCc1cc(CN2CCN(C)CC2)c(O)c2ncccc12	i	5.62µM	3.16µM	i	i
O=C(N/N=C/c1cc(Cl)cc([N+](=O)[O-])c1O)c1ccc2c(c1)OCO2	i	0.891µM	0.794µM	?	?
O=C(CCC1CCCN(C(=O)CCN2CCCCC2=O)C1)NCc1ccccc1F (stereo unspecified)	i	i	i	i	i
CCc1noc(C)c1C(=O)N(CCC(C)C)c1c(N)n(Cc2ccccc2)c(=O)[nH]c1=O	i	nt	nt	i	i
CCOC(=O)C1=C(C)NC(=S)NC1c1cccc(O)c1 (stereo unspecified)	nt	i	i	nt	nt
Cc1nn(-c2ccccc2)c(N2CCCCC2)c1/C=N/NC(=O)c1ccncc1	?	i	?	i	i

Compound activity deposited in PubChem BioAssay by National Center for Advancing Translational Sciences (NCATS).
